Among the test systems are SK-MEL-2 melanoma; EKVX NSCLC; SN12C renal; UO-31 renal; TK-10 renal; ACHN renal; CAKI-1 renal; A498 renal; CCRF-CEM leukemia; MOLT-4 leukemia.
Assay in all cases: NCI-60 one-dose screen, 48 h (100 = growth as untreated, 0 = no growth, -100 = all killed)
Holding throughout (conditions): 10 µM unless noted

Molecules are shown by their SMILES. Compounds without any hit were thinned out: in the full panel of roughly 83,000, 20% have a hit.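 Interpretation: 100, growth as untreated; towards 0, rising growth inhibition; 0, no net growth; 0 to -100, cell death. Compounds scoring below 10 were considered active.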 Values without a mark were called inactive. Calls of active or inactive are those of the source.

Turning to `OC(c1cc2c(Cl)cc(Cl)cc2c2cc(C(F)(F)F)ccc12)C1CCCCN1` (centres undefined), the growth in the assay on SK-MEL-2 melanoma was -65.3% (active); with EKVX NSCLC, -51.8% (active); in the assay with SN12C renal it was -79.1% (active); in the assay with UO-31 renal, -87.6% (active); with TK-10 renal, -87.7% (active); with ACHN renal it was -78.6% (active). The growth in the assay on CAKI-1 renal is -62.5% (active); in the assay on A498 renal it was 0.166% (active); in the assay on CCRF-CEM leukemia it was -54.7% (active); in the assay with MOLT-4 leukemia it was -62.6% (active).
On to `F`, for which the growth with SK-MEL-2 melanoma was -27.7% [6.87 mM] (active); with EKVX NSCLC, -14.8% [6.87 mM] (active); with SN12C renal it was 27% [6.87 mM]; in the assay on UO-31 renal it was 12% [6.87 mM]; in the assay with TK-10 renal it was 4.45% [6.87 mM] (active); in the assay on ACHN renal it was 23.6% [6.87 mM]. Moreover, the growth in the assay with CAKI-1 renal was 28.9% [6.87 mM]; in the assay on A498 renal, -28.8% [6.87 mM] (active); in the assay with CCRF-CEM leukemia, 29.9% [6.87 mM]; with MOLT-4 leukemia it was 23.5% [6.87 mM].
For `CCN1CCN(Cc2ccc(NC(=O)c3nc4ccc5[nH]ncc5c4c4c3CCCC4)cc2C(F)(F)F)CC1`, the growth with SK-MEL-2 melanoma was 92%; in the assay on EKVX NSCLC, 74.3%; in the assay on SN12C renal it was -75.6% (active); in the assay with UO-31 renal, -91.8% (active); with TK-10 renal, -33.7% (active); with ACHN renal, -97.1% (active). Further, the growth was -11.7% (active) in the assay on CAKI-1 renal, 93.2% with A498 renal, 3.68% (active) with CCRF-CEM leukemia and -28.9% (active) in the assay on MOLT-4 leukemia.
`COc1ccc(Br)c2ccccc12`: the growth in the assay with SK-MEL-2 melanoma was 113%; in the assay on EKVX NSCLC, 94%; in the assay with SN12C renal it was 112%; in the assay with UO-31 renal, 70.3%; with TK-10 renal, 118%; in the assay on ACHN renal, 102%. Besides, the growth was 95.3% in the assay with CAKI-1 renal, 135% in the assay with A498 renal, 103% with CCRF-CEM leukemia and 91.6% in the assay on MOLT-4 leukemia.
As to `O=C(CCCCCCc1nc2ccc(Br)cc2[nH]1)NO`, the growth was -5.43% (active) in the assay on SK-MEL-2 melanoma; 28.6% in the assay on EKVX NSCLC; 1.73% (active) in the assay on SN12C renal; -17.9% (active) in the assay with UO-31 renal; -13.9% (active) with TK-10 renal; -36.2% (active) in the assay with ACHN renal. For the same compound, the growth with CAKI-1 renal was -41.5% (active); in the assay on A498 renal, 9.4% (active); in the assay with CCRF-CEM leukemia it was 9.8% (active); in the assay on MOLT-4 leukemia it was 7.38% (active).
For `CCCC(CCC)NCC(O)c1cc(-c2ccc(C(F)(F)F)cc2)nc(C(F)(F)F)c1` (centres undefined), the growth was -66.1% (active) in the assay with SK-MEL-2 melanoma; -9.08% (active) in the assay on EKVX NSCLC; -78.5% (active) in the assay with SN12C renal; -44.9% (active) with UO-31 renal; -63.8% (active) with TK-10 renal; -60.1% (active) in the assay with ACHN renal. Moreover, the growth in the assay with CAKI-1 renal was -28.1% (active); with A498 renal it was -31% (active); with CCRF-CEM leukemia, -7.92% (active); in the assay with MOLT-4 leukemia it was -30.6% (active).
For the compound `CN(C)c1ccc(C(c2ccccc2)c2ccc(N(C)C)cc2)cc1`, the growth with SK-MEL-2 melanoma was 89.1%; with EKVX NSCLC it was 102%; in the assay with SN12C renal it was 92.6%; in the assay on UO-31 renal, 62.1%; with TK-10 renal it was 122%; in the assay on ACHN renal, 97.9%. Besides, the growth is 93.1% in the assay with CAKI-1 renal, 107% with A498 renal, 99.2% in the assay on CCRF-CEM leukemia and 85.7% with MOLT-4 leukemia.
`COc1cc2c(cc1C)NC(=O)/C2=C\c1c[nH]c2ccccc12`: the growth in the assay with SK-MEL-2 melanoma was 76.4%; in the assay with EKVX NSCLC, 74.5%; with SN12C renal it was 67.8%; with UO-31 renal, 27.6%; in the assay with TK-10 renal, 83.7%; in the assay with ACHN renal, 61.8%. For the same compound, the growth with CAKI-1 renal was 10.6%; in the assay with A498 renal, 78.5%; with CCRF-CEM leukemia it was 53.6%; with MOLT-4 leukemia it was 24.4%.
`CCC(C)C1NC(=O)c2nc(oc2-c2ccccc2)-c2csc(n2)-c2csc(n2)-c2nc(oc2C)-c2coc(n2)CNC(=O)C(C(C)CC)NC1=O` (centres undefined): the growth in the assay with SK-MEL-2 melanoma was -80.1% (active); with EKVX NSCLC it was -71.3% (active); in the assay on SN12C renal it was -65.3% (active); with UO-31 renal it was -90.1% (active); with TK-10 renal, -86.7% (active); with ACHN renal, -91.3% (active). The growth in the assay on CAKI-1 renal was -95.2% (active); in the assay with A498 renal it was -85.3% (active); with CCRF-CEM leukemia, -66.4% (active); in the assay on MOLT-4 leukemia, -66.2% (active).
`CCOC(=O)C(Nc1ccccc1)C(=O)OCC`: the growth in the assay on SK-MEL-2 melanoma is 108%; with EKVX NSCLC, 108%; in the assay on SN12C renal it was 99.3%; in the assay with UO-31 renal it was 74.8%; with TK-10 renal it was 107%; in the assay on ACHN renal, 99.3%. Further, the growth in the assay with CAKI-1 renal is 105%; in the assay on A498 renal, 126%; with CCRF-CEM leukemia, 111%; with MOLT-4 leukemia, 83%.
For `CN1CCN(Cc2ccc(NC(=O)c3cnc(F)c(C#Cc4cnc(N)c5ncccc45)c3)cc2C(F)(F)F)CC1`, the growth was -30.1% (active) in the assay with SK-MEL-2 melanoma; 23.7% in the assay on EKVX NSCLC; 11.7% with SN12C renal; 7.5% (active) with UO-31 renal; 28.7% in the assay with TK-10 renal; 10.1% with ACHN renal. Moreover, the growth with CAKI-1 renal was 13.1%; with A498 renal it was -25.8% (active); with CCRF-CEM leukemia, 18.2%; in the assay with MOLT-4 leukemia it was 8.73% (active).
Regarding `COc1cc(NC(C)CCCN)c2ncccc2c1Oc1ccc(Cl)cc1` (centres undefined), the growth in the assay with SK-MEL-2 melanoma was 102%; with EKVX NSCLC it was 77.1%; in the assay on SN12C renal, 77.3%; in the assay with UO-31 renal it was 41.5%; in the assay on TK-10 renal, 101%; with ACHN renal, 82.6%. The growth is 68.7% in the assay on CAKI-1 renal, 71.1% in the assay with A498 renal, 77% with CCRF-CEM leukemia and 52.9% in the assay with MOLT-4 leukemia.
Regarding `Cc1nc2n[nH]c(N)c2nc1C`, the growth in the assay with SK-MEL-2 melanoma is 103%; with EKVX NSCLC, 106%; in the assay with SN12C renal, 103%; in the assay with UO-31 renal, 87%; in the assay on TK-10 renal it was 104%; in the assay on ACHN renal it was 104%. For the same compound, the growth was 106% with CAKI-1 renal, 120% in the assay on A498 renal and 101% in the assay with CCRF-CEM leukemia.
Regarding `OC(c1cc(-c2ccc(C(F)(F)F)cc2)nc(-c2ccc(C(F)(F)F)cc2)c1)C1CCCCN1` (centres undefined), the growth in the assay on SK-MEL-2 melanoma was -66.6% (active); in the assay with EKVX NSCLC it was -65.4% (active); with SN12C renal, -78.5% (active); in the assay with UO-31 renal it was -83.6% (active); in the assay on TK-10 renal, -90.6% (active); in the assay on ACHN renal, -73.4% (active). For the same compound, the growth with CAKI-1 renal is -81.6% (active); in the assay with A498 renal it was -80.5% (active); in the assay on CCRF-CEM leukemia it was -56.2% (active); with MOLT-4 leukemia, -57.5% (active).

The record behind these values is PubChem BioAssay (NCI).
